NOD2 RIPK2 PPI: blocks binding of human NOD2 to RIPK2; AID 624267; CHO BLA complementation NOD2-RIPK2, CCF4 ratio; inhibition, % at 4.98 µM; hit rate 0.38% among 360,000; O43353; in the data active means inhibition above about 21%;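 further: 0% = vehicle only and 100% = reference blocker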
m5-HT2A agonist: activates the mouse 5-HT2A serotonin receptor | CHO-K1 mHTR2A beta-arrestin complementation, luminescence; percent of 30 µM serotonin response | P35363 | activation, % at 7.6 µM | hit rate 0.66% among 360,000;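 active means activation above a run cutoff, the mean activation of all tested compounds plus 3 SD, cut at about 14% in these data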;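 further: 0% = plate median of compound wells and 100% = 30 µM serotonin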
TLR9-MyD88 block: TLR9-MyD88 interaction inhibition; inhibition, % at 4.98 µM; CHO BLA complementation TLR9-MyD88, CCF4 FRET ratio; Q9NR96+Q99836; hit rate 0.21% among 340,000;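 active means inhibition above the mean over all tested compounds plus 3 SD, cut at about 21% in these data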;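 further: 0% = DMSO only wells and 100% = clavulanate BLA inhibitor control wells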
Rtt109 HAT inh: C. albicans Rtt109 histone acetyltransferase inhibition | AID 540336 | purified Rtt109/Vps75, ThioGlo CoA-SH fluorescence, 4 h | inhibition, % at 34.9 µM | Q5AAJ8 | hit rate 0.16% among 330,000;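 active means inhibition of at least 50% in every replicate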
LANA-H2B inh: blocks KSHV LANA binding to histone H2A/H2B; Q9QR71; cell-free LANA-H2A/H2B peptide, fluorescence polarization; inhibition, % (test concentration not listed); hit rate 0.6% among 320,000; in the data active means inhibition mostly above about 10%, no sharp cut-off; inactive means mostly below about 6.7%
TLR4 MyD88 comp: blocks binding of human TLR4 to MyD88. O00206+Q99836. HeLa CL3-4 TLR4/MyD88 BLA complementation, FRET ratio. inhibition, % at 8.4 µM. hit rate 0.18% among 200,000; in the data active means inhibition above about 25%;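 further: 0% = vehicle and 100% = reference inhibitor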
TLR9-MyD88 cf: TLR9-MyD88 interaction inhibition, confirmation. CHO TLR9/MyD88 BLA complementation, CCF4 FRET ratio. AID 540250. hit rate 51% among 680. shares compounds with TLR9-MyD88 block. inhibition, % at 4.98 µM;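 active means mean inhibition across three repeats above about 21% taken from the earlier screen, limit read from the data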;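 further: blue over green emission ratio reports constitutive TLR9 MyD88 association via BLA complementation; 0% = DMSO vehicle wells and 100% = clavulanate BLA inhibitor wells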
BLA counter-1: counter-screen for TLR9-MyD88 inhibitors: non-selective beta-lactamase inhibitors; hit rate 7% among 680; inhibition, % at 4.98 µM; shares compounds with TLR9-MyD88 block; CHO-BLA cells, CCF4 FRET ratio, BLA reporter;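 active means mean inhibition above a 50% cutoff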;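 further: counterscreen of TLR9-MyD88 hits on CMV-driven BLA in CHO-K1 cells; 0% = DMSO alone and 100% = clavulanate blocking BLA; higher means less blue over green ratio so more BLA blockade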
TLR9 CHO tox: CHO cell toxicity counter-screen for TLR9-MyD88 inhibitors; shares compounds with TLR9-MyD88 block; hit rate 39% among 680; AID 588336; TLR9-MyD88 CHO cells cytotoxicity, luminescence; inhibition, % at 4.98 µM; in the data active means inhibition above about 11%
NOD2 RIPK2 conf: NOD2-RIPK2 interaction inhibition confirmed; shares compounds with NOD2 RIPK2 PPI; CHO cells, NOD2-RIPK2 BLA complementation, CCF4 FRET; inhibition, % at 4.98 µM; hit rate 70% among 1,200; AID 624370;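 active means mean inhibition across replicates above a set limit taken from the earlier primary screen, cut at about 21% in these data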;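 further: 0% = DMSO-only wells and the high end = clavulanate BLA-blocked wells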
BLA counter-2: NOD2-RIPK2 counterscreen BLA reporter activity; AID 624371; hit rate 57% among 1,200; CHO BLA reporter, CCF4 FRET ratio; inhibition, % at 4.98 µM; shares compounds with NOD2 RIPK2 PPI;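 active means mean inhibition above the low-control mean inhibition plus three low-control SD, cut at about 11% in these data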;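 further: 0% = DMSO only wells and 100% = clavulanate high control wells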
* marks the source's active call; other numbers are inactive results. Rows were chosen to be rich in hits. Some 1.8% of all compounds tested hit in one or more screens of this group.

What do the screens show for `CC1=C(C(=O)N(C(C)C)C(C)C)CC(CC(=O)NCCc2ccccn2)C(=O)N1Cc1ccc(F)cc1` (stereo unspecified)?
NOD2 RIPK2 PPI: -5; m5-HT2A agonist: 2

What do the screens show for `COc1ccccc1Cc1c(-c2cccc(Cl)c2)nc2ccc(C)cn12`?
NOD2 RIPK2 PPI: -8; m5-HT2A agonist: 1

How did Fc1ccc(Br)cc1C1C=C(c2ccc(Br)cc2)Nc2ncnn21 (stereo unspecified) do in these assays?
NOD2 RIPK2 PPI: 43*; m5-HT2A agonist: 1; TLR9-MyD88 block: 21*; Rtt109 HAT inh: -353; LANA-H2B inh: 1; TLR4 MyD88 comp: 1; TLR9-MyD88 cf: 7; BLA counter-1: 10; TLR9 CHO tox: 3; NOD2 RIPK2 conf: 1; BLA counter-2: 2

What do the screens show for `O=c1c2ccccc2sn1-c1ccc(F)cc1`?
NOD2 RIPK2 PPI: 35*; m5-HT2A agonist: 1; TLR9-MyD88 block: 32*; Rtt109 HAT inh: inconclusive; LANA-H2B inh: -2; TLR9-MyD88 cf: 9; BLA counter-1: 0; TLR9 CHO tox: 58*; NOD2 RIPK2 conf: 37*; BLA counter-2: 2

How did CCOC(=O)CC1(CCc2ccccc2)Oc2ccccc2O1 do in these assays?
NOD2 RIPK2 PPI: -23; m5-HT2A agonist: -4

Results for O=S(=O)(/C=C/C=C/S(=O)(=O)c1ccccc1)c1ccccc1 ?
NOD2 RIPK2 PPI: 87*; m5-HT2A agonist: 4; TLR9-MyD88 block: 26*; Rtt109 HAT inh: 17; TLR9-MyD88 cf: 27*; BLA counter-1: 21; TLR9 CHO tox: 98*; NOD2 RIPK2 conf: 77*; BLA counter-2: 38*

How did O=Cc1cc2c(cc1[B-](F)(F)F)OCO2 do in these assays?
NOD2 RIPK2 PPI: -14; m5-HT2A agonist: 0; TLR9-MyD88 block: -9; Rtt109 HAT inh: -1

Results for CCC(=O)Nc1ccc(C(=O)Cn2ncc(Cl)c(Cl)c2=O)cc1 ?
NOD2 RIPK2 PPI: 22*; m5-HT2A agonist: 2; TLR9-MyD88 block: 21*; Rtt109 HAT inh: -13; LANA-H2B inh: 3; TLR9-MyD88 cf: 16; BLA counter-1: 2; TLR9 CHO tox: 37*; NOD2 RIPK2 conf: 34*; BLA counter-2: 9

What do the screens show for `C=CCNc1ncnc2c1ncn2[C@H]1CN(Cc2ccc(F)cc2)C[C@@H](CO)O1`?
NOD2 RIPK2 PPI: 0; m5-HT2A agonist: 7

How did CCCc1cc(C(=O)Nc2cc(Br)ccc2O)no1 do in these assays?
NOD2 RIPK2 PPI: 0; m5-HT2A agonist: 9; TLR9-MyD88 block: -4; Rtt109 HAT inh: 6; LANA-H2B inh: -2; TLR4 MyD88 comp: -15

What do the screens show for `NC(=O)CC(NC(=O)c1ccccc1)c1ccc(NC2CCCCC2)c([N+](=O)[O-])c1` (stereo unspecified)?
NOD2 RIPK2 PPI: 0; m5-HT2A agonist: -1; TLR9-MyD88 block: 9; Rtt109 HAT inh: 0; LANA-H2B inh: -1

Results for COc1ccc2oc(=O)c(-c3csc(Nc4cccc(O)c4)n3)cc2c1 ?
NOD2 RIPK2 PPI: 31*; m5-HT2A agonist: 0; TLR9-MyD88 block: 36*; Rtt109 HAT inh: 9; LANA-H2B inh: -1; TLR4 MyD88 comp: 15; TLR9-MyD88 cf: 19; BLA counter-1: 18; TLR9 CHO tox: -3; NOD2 RIPK2 conf: 28*; BLA counter-2: 47*

Results for O=C(CSc1nnc(Cc2cc(=O)[nH]c(=O)[nH]2)n1-c1ccc(Cl)cc1)N1CCc2ccccc21 ?
LANA-H2B inh: 2; TLR4 MyD88 comp: -6

How did Cc1ccc(C(=O)O)cc1N1C(=O)c2cccc3c([N+](=O)[O-])ccc(c23)C1=O do in these assays?
NOD2 RIPK2 PPI: 56*; m5-HT2A agonist: 12; TLR9-MyD88 block: 29*; Rtt109 HAT inh: 8; LANA-H2B inh: 6; TLR9-MyD88 cf: 26*; BLA counter-1: 22; TLR9 CHO tox: -3; NOD2 RIPK2 conf: 45*; BLA counter-2: 39*

How did N#CC(C#N)=C1C=CC=CN1/C(=C\c1ccco1)C(=O)c1ccccc1 do in these assays?
NOD2 RIPK2 PPI: 80*; m5-HT2A agonist: -6; TLR9-MyD88 block: 23*; Rtt109 HAT inh: 4; LANA-H2B inh: 2; TLR4 MyD88 comp: -5; TLR9-MyD88 cf: 29*; BLA counter-1: 9; TLR9 CHO tox: 98*; NOD2 RIPK2 conf: 93*; BLA counter-2: 17*

What do the screens show for `CN(C)c1ccc(/C=C2\Oc3ccc(C#Cc4cccc(N)c4)cc3C2=O)cc1`?
NOD2 RIPK2 PPI: 49*; m5-HT2A agonist: -2; TLR9-MyD88 block: 45*; Rtt109 HAT inh: -4; LANA-H2B inh: 5; TLR9-MyD88 cf: 53*; BLA counter-1: 60*; TLR9 CHO tox: 4; NOD2 RIPK2 conf: 71*; BLA counter-2: 78*

What do the screens show for `O=C(Nc1ccc(OC(F)(F)F)cc1)c1[nH]ncc1[N+](=O)[O-]`?
NOD2 RIPK2 PPI: 25*; m5-HT2A agonist: -7; TLR9-MyD88 block: 25*; Rtt109 HAT inh: 0; LANA-H2B inh: 3; TLR4 MyD88 comp: 1; TLR9-MyD88 cf: 2; BLA counter-1: 8; TLR9 CHO tox: 9; NOD2 RIPK2 conf: 20; BLA counter-2: 6

What do the screens show for `CCc1nc2ccc(C(=O)N3CCCCC3)cn2c1N(C)CCCc1ccccc1`?
NOD2 RIPK2 PPI: 2; m5-HT2A agonist: -2

What do the screens show for `CC(=O)Oc1cccc(N2C(=O)c3cccc4c([N+](=O)[O-])ccc(c34)C2=O)c1`?
NOD2 RIPK2 PPI: 45*; m5-HT2A agonist: 2; TLR9-MyD88 block: 42*; Rtt109 HAT inh: -1; LANA-H2B inh: -7; TLR9-MyD88 cf: 47*; BLA counter-1: 42; TLR9 CHO tox: 94*; NOD2 RIPK2 conf: 63*; BLA counter-2: 67*
